Compounds without any hit were thinned out: in the full panel of roughly 83,000, 20% have a hit.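 Results are percent growth after 48 hours of single-concentration exposure. 100 means growth as in untreated cells, lower positive values show inhibition; negative values down to -100 show cell death.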 Unmarked numbers belong to inactive results. Calls of active or inactive are those of the source. Rule for the calls: active = growth percent below 10; inactive = the rest.
Key:
Experiment in all cases: NCI-60 one-dose screen, 48 h (100 = growth as untreated, 0 = no growth, -100 = all killed)
Details in all cases: 10 µM
HCT-15 colon = tested on: HCT-15 colon
HT29 colon = tested on: HT29 colon
SNB-75 CNS = tested on: SNB-75 CNS
SNB-19 CNS = tested on: SNB-19 CNS
U251 CNS = tested on: U251 CNS
PC-3 prostate = tested on: PC-3 prostate
SK-MEL-5 melanoma = tested on: SK-MEL-5 melanoma
LOX IMVI melanoma = tested on: LOX IMVI melanoma
SK-MEL-28 melanoma = tested on: SK-MEL-28 melanoma
EKVX NSCLC = tested on: EKVX NSCLC
SN12C renal = tested on: SN12C renal
UO-31 renal = tested on: UO-31 renal
TK-10 renal = tested on: TK-10 renal
ACHN renal = tested on: ACHN renal
CAKI-1 renal = tested on: CAKI-1 renal
A498 renal = tested on: A498 renal
CCRF-CEM leukemia = tested on: CCRF-CEM leukemia
MOLT-4 leukemia = tested on: MOLT-4 leukemia
SK-MEL-2 melanoma = tested on: SK-MEL-2 melanoma
UACC-62 melanoma = tested on: UACC-62 melanoma

| Structure (SMILES) | growth (HCT-15 colon) | growth (HT29 colon) | growth (SNB-75 CNS) | growth (SNB-19 CNS) | growth (U251 CNS) | growth (PC-3 prostate) | growth (SK-MEL-5 melanoma) | growth (LOX IMVI melanoma) | growth (SK-MEL-28 melanoma) | growth (EKVX NSCLC) | growth (SN12C renal) | growth (UO-31 renal) | growth (TK-10 renal) | growth (ACHN renal) | growth (CAKI-1 renal) | growth (A498 renal) | growth (CCRF-CEM leukemia) | growth (MOLT-4 leukemia) | growth (SK-MEL-2 melanoma) | growth (UACC-62 melanoma) |
| --- | --- | --- | --- | --- | --- | --- | --- | --- | --- | --- | --- | --- | --- | --- | --- | --- | --- | --- | --- | --- |
| CCCCc1oc2ccccc2c1C(=O)c1cc(I)c(OCCN(CC)CC)c(I)c1 | -50.5% (active) | -61.2% (active) | 12.5% | -60.6% (active) | -86.3% (active) | -8.07% (active) | -100% (active) | -88.7% (active) | -87.8% (active) | 3.63% (active) | 5.13% (active) | -37% (active) | -40.5% (active) | 20% | -21% (active) | -47.3% (active) | -32.2% (active) | -54.3% (active) |  |  |
| CCN(CC)CCOC(=O)c1cc(OCc2ccccc2)c(OCc2ccccc2)c(OCc2ccccc2)c1 | 13.1% | 7.14% (active) | 72.1% | 56.9% | 18.3% | 49.6% | 63.3% | -16.9% (active) | 63.2% | 47.7% |  | 50.7% | 78.3% | 71.9% | 50.4% | 68.8% | 37% |  | 78.5% |  |
| C=C/C(C)=C/C[C@]1(C)[C@H](C)[C@@H](OC(=O)CCC)[C@H](O)[C@@]23C(=C[C@H](OC)C[C@@H]12)[C@@H](OC(=O)CCC)O[C@H]3OC(C)=O | -67.4% (active) | -66.9% (active) | -84.1% (active) | 27.4% | -22% (active) |  | -88% (active) | -66.4% (active) | -49.8% (active) | -33.7% (active) | -51.9% (active) | -90.7% (active) | -95.1% (active) | -94.4% (active) | 0.0055% (active) |  |  | -12.8% (active) | -70.5% (active) | -78.3% (active) |
| O=C(CCCNC(=O)c1nc(-c2ccccc2)n(-c2ccccc2)n1)NO | 104% | 90.1% | 107% | 98.1% | 94.6% |  | 104% | 97.9% | 109% | 96.8% | 101% | 94.5% | 85.9% | 114% | 98% |  |  | 101% | 97.9% | 102% |
| NC1=NC(c2ccc(Cl)cc2)C2=C(N1)/C(=C/c1ccc(Cl)cc1)CCC2 (configuration not stated) | 58.3% | 7.71% (active) | 87.3% | 85.7% | 13.9% | 79.5% | 87.5% | -69.6% (active) | 99.2% | 93.7% | 84.8% | 67.8% |  | 95.6% | 90.8% | 54.7% | 72.2% | 64.9% | 94.7% |  |
| CCc1cc(Cl)c(OC)c(C(=O)NCC2CCCN2CC)c1O (configuration not stated) | 91.8% | 89.5% | 67.1% | 91.2% | 83.8% | 73.7% | 83.4% | 90.6% | 109% | 82.4% | 92.5% | 61.4% | 104% | 88.5% | 72.2% | 70.1% | 96% | 88% |  |  |
| COc1cc2c3c(n(C4CCN(C)CC4)c(=O)c2cc1OC)-c1cc2c(cc1C3=O)OCO2 | 71.5% | 39.7% | 60.1% | 59.6% | 35.5% |  | 57.7% | 8.68% (active) | 107% | 69.4% | 43.4% | 52.4% | 86.9% | 57.2% | 75.6% |  |  | 29.5% | 80.8% | -25.6% (active) |
| NC1=NC(c2ccccc2)C2=C(N1)/C(=C/c1ccccc1)CCC2 (configuration not stated) | 84.9% | 32.2% | 85.6% | 97.5% | 34.8% | 78.7% | 98.9% | -4.8% (active) | 102% |  | 91.6% | 70.5% |  | 108% |  | 75% | 91% | 77.8% | 87.1% |  |
| CS(=O)(=O)c1nccc(-c2c(-c3cccc(OCCN4CCOCC4)c3)nc3sccn23)n1 | 81.8% | 66.9% | 75.9% | 82.5% | 86.6% | 77.9% | 84.5% | 91.3% | 99.3% | 101% | 96.8% | 68.5% |  | 90.9% | 85.3% | 59.2% |  | 93.9% | 102% |  |
| COc1cccc(N=Nc2cccc(OC)c2)c1 | 91.1% | 94.9% | 102% | 97% | 79.4% | 67.7% | 99.1% | 96.7% | 99.6% | 83.5% |  | 88.2% | 95.9% |  | 94.2% | 86.4% | 90.8% | 79.5% | 94.4% |  |
| NS(=O)(=O)c1ccc(Br)cc1 | 94.8% | 91.8% | 93.2% | 96.9% | 102% | 75.6% | 104% | 98.5% | 104% | 90.3% |  | 97.1% | 90.4% | 107% | 95.3% | 115% | 104% | 92.7% | 101% |  |
| Cc1ccc(NCCN(C)CC(C)O)c2c(=O)c3ccc(Cl)cc3sc12 (configuration not stated) | 21.2% | -27% (active) | 76.3% | 55% | 8.57% (active) | 48.2% | 46.9% | -82.9% (active) | -53.5% (active) | 78.5% |  | 51.5% | 79.1% | 44.6% |  | 73.8% | 20.4% | 16.2% | 66.8% |  |
| CCn1cc(C(=O)O)c(=O)c2cc(F)c(N3CCNCC3)cc21 | 102% | 109% | 98.2% | 101% | 101% | 102% | 99.3% | 98.7% | 115% | 102% | 106% |  | 116% | 95.5% | 96.5% | 117% | 102% | 93.5% | 113% |  |
| N#Cc1c(-c2ccc(Cl)cc2)cc(-c2cc(O)ccc2O)nc1N | 43.8% | 87.3% | 32.8% | 26.5% | -26.5% (active) |  | -79.9% (active) | -56.2% (active) | 18.4% | 42.9% | -2.03% (active) | 59% | 79.6% | 8.35% (active) | 82.8% |  |  | 11.3% | 31.2% | -25.6% (active) |
| Cc1cc(SC#N)cc(C(C)(C)C)c1O | 103% | 91.4% | 92.4% | 113% | 91.4% | 66.8% | 101% | 100% | 105% | 102% |  | 93.6% | 108% | 101% | 96.4% | 86.1% | 86.4% | 66.9% | 82.2% |  |
| CCCCC/C=C/C/C=C/CCCCCCCC1=NC(C)(C)CN1C(C)C | -3.26% (active) | -21% (active) | 42.7% | 47.3% | 0.562% (active) | 28.9% | 30.1% | 12.9% | 72% | 51.9% | 47.9% | 26.2% |  | 32.9% | 26.9% |  | 8.7% (active) | 1.44% (active) | 84.6% |  |
| CC(=O)/C(=C/c1ccc(Br)cc1)C(=O)c1ccccc1 | 46.6% | 76.6% | 84.5% | 90.6% | 66.9% | 80.6% | 66.3% | -61.9% (active) | 100% |  | 69.1% | 57.4% |  | 56.1% | 80.2% | 91.6% | -7.34% (active) | -5.12% (active) | 107% |  |
| O=C(O)COc1c(Cl)cc([N+](=O)[O-])cc1Cl | 103% | 86.2% | 102% | 112% | 97.5% | 65.3% | 96.3% | 100% | 102% | 102% |  | 94.2% | 99% | 106% | 99.9% | 97.5% | 92.5% | 80.6% | 101% |  |

Source: PubChem BioAssay (NCI)
